Assay [1] concerns the target alpha-glucosidase (Oryza sativa, rice) (UniProt Q653V4). Description: Counterscreen for Glucocerebrosidase Inhibitors: qHTS Assay for Rice alpha-Glucosidase at pH 5.0 (AID 997).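 Note: 0% = full activity with enzyme and -100% = basal without enzyme.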 The method, boiled down: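 Rice alpha-glucosidase (4 nM final) with 400 uM 4-methylumbelliferyl-alpha-D-glucopyranoside in citrate buffer pH 5.0, 20 min at room temperature, stopped at pH 10; fluorescence 365/440 nm, compounds 0.7 nM–77 uM, AC50 from Hill fits.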

A short description of assay [2]: Validation of Assay for Modulators of Lamin A Splicing (AID 1459; active = well fitted curve in the direction sought with a large enough effect in the signal ratio; the % refers to the signal ratio;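 note: cells exposed to compound for two days before reading; 0% is about no effect; ratio rise marks activators and ratio drop marks inhibitors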). The method, boiled down:
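HeLa S3 lamin A-EGFP/DsRed2 stable clone, 600 cells/well, Opti-MEM 2% FBS; compounds by pin tool; 48 hrs, 37 °C/5% CO2; Acumen 488 nm scan, objects 10-100 um; GFP/RFP intensity ratio.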

Assay [3] is described as follows: qHTS Assay for Lipid Storage Modulators (AID 1519; calls by dose curve; for activity change, negative = inhibition: % is set by controls: 0 for no effect and ±100 for the full control effect). To be noted: Drosophila S3 cells, BODIPY lipid droplet/cell ratio, laser cytometry, cells loaded with oleic acid; for activity change, negative = inhibition: at 57.5 µM (top of the series). The method, boiled down: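 Cells seeded at 5,000 per well were treated with compounds over a concentration series and loaded with oleic acid (400 uM, as added). Lipid droplet fluorescence (488 nm excitation, 500-530 nm channel) was read by laser-scanning cytometry and normalized to 20 uM Triacsin C.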

Assay [4] can be described thus: Counterscreen for APE1 Inhibitors: Fluorescent Dye Displacement Validation Assay (AID 1707).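 Note: plate controls were ThO with dsDNA and no compound for no effect and ThO without dsDNA for full effect.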 The method, boiled down:
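ThO 250 nM + dsDNA 50 nM (THF abasic site, 5'-TAMRA), Tris-HCl pH7.5/50mM NaCl/2 mM MgCl2/0.01% Tween-20; compounds pin-transferred; ex 480/em 540 nm endpoint. Neutral = no compound; no-DNA ThO wells = negative control.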

Assay [5] addresses Endonuclease 4 (Escherichia coli (strain K12)) (UniProt P0A6C1). Description: Counterscreen for APE1 Inhibitors: qHTS Validation Assay for Inhibitors of Endonuclease IV (AID 1708). Note: % is set by controls: 0 for no effect and ±100 for the full control effect. The method, boiled down: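 Cleavage of a quenched abasic-site DNA duplex (50 nM, 5'-TAMRA, 3'-BHQ-2) by 2 nM enzyme is followed as fluorescence increase. Compounds are preincubated with enzyme 15 min at room temperature before substrate addition.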

Assay [6] can be described thus: qHTS for differential inhibitors of proliferation of Plasmodium falciparum line Dd2 (AID 1882).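 Note: compound exposure of 72 h on infected erythrocytes; plate controls were DMSO vehicle for no effect and 0.29 µM artemisinin for full effect; nearly all actives have a fitted effect of over 65% in size.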 To be noted: Potency: Plasmodium falciparum Dd2 proliferation inhibition. The method, boiled down:
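SYBR Green I DNA fluorescence read-out, ex 485/em 535 nm. Signals were normalized to 0.29 uM artemisinin and DMSO wells, then corrected using vehicle-only plates flanking each stack. Parasite growth ran 72 h in erythrocytes before lysis.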

Assay [7] can be described thus: qHTS for differential inhibitors of proliferation of Plasmodium falciparum line W2 (AID 1883).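 For activity change, negative = inhibition: 0% = vehicle wells and -100% = control inhibitor wells.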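 Note: parasites grown with compound for 72 h before lysis and staining.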 Note: potency is the fitted concentration of half-maximal effect. As to conditions: Potency: Plasmodium falciparum W2 proliferation inhibition.
Assay [8] is described as follows: qHTS for differential inhibitors of proliferation of Plasmodium falciparum line HB3 (AID 1886).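 For activity change, negative = inhibition: plate controls were vehicle for no effect and reference inhibitor for full effect.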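 Note: parasites grown with compound for 72 h before SYBR Green readout.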 Note: potency is the fitted concentration of half-maximal effect. To be noted: Potency: Plasmodium falciparum HB3 proliferation inhibition.
Assay [9] addresses Ferritin light chain (Equus caballus) (UniProt P02791). Description: qHTS Validation Assay for Identification of Novel General Anesthetics (AID 2323). Note: % is set by controls: 0 for no effect and ±100 for the full control effect. The method, boiled down: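 Fluorescence at 535 nm (excitation 380 nm) reported loss of 1-AMA binding to horse-spleen apoferritin (10 uM) in PBS with 50% saturated 1-aminoanthracene, after 10 min room-temperature incubation with compound; values from Hill fits of normalized response.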

For assay [10], the target named is ATP-dependent DNA helicase Q1 (Homo sapiens) (UniProt P46063). Briefly: qHTS Validation Assay for Inhibitors of RecQ-Like Dna Helicase 1 (RECQ1) (AID 2353).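 Note: plate controls were DMSO vehicle for no effect and enzyme-free control for full effect.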 The method, boiled down:
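50 nM RECQ1T1 preincubated 15 min with compound in Tris pH 8.0 buffer with MgCl2, DTT, Tween-20 and 2.5 ug/ml poly(dI-dC); started with 200 nM TAMRA/BHQ-2 forked duplex and 2 mM ATP. Unwinding read as fluorescence (525/598 nm), two reads 2 h apart.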

In assay [11] the target is DNA repair nuclease/redox regulator APEX1 (Homo sapiens) (UniProt P27695). Description: qHTS Validation Assay for Inhibitors of the Human Apurinic/apyrimidinic Endonuclease 1 (APE1) (AID 1705;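 note: TAMRA fluorescence gain over two minutes as APE1 cuts a quenched THF abasic duplex; % is set by controls: 0 for no effect and ±100 for the full control effect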). The method, boiled down:
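qHTS, 1536-well. APE1 + cpd 15 min RT → 50 nM TAMRA/BHQ-2 THF-abasic dsDNA substrate → kinetic fluorescence, 3 reads/60 s; delta(read3−read1) = reaction progress. No-enzyme buffer = negative control.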

Assay [12] is described as follows: qHTS for differential inhibitors of proliferation of Plasmodium falciparum line 7G8 (AID 1815).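 For activity change, negative = inhibition: plate controls were vehicle wells for no effect and reference inhibitor wells for full effect.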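 Note: parasite growth measured after three days of incubation.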 Note: potency is the fitted concentration of half-maximal effect.
The nature of assay [13]: qHTS for differential inhibitors of proliferation of Plasmodium falciparum line GB4 (AID 1816).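 For activity change, negative = inhibition: 0% = vehicle DMSO and -100% = reference inhibitor.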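 Note: parasite growth measured after 72 h incubation.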 Note: potency is the fitted concentration of half-maximal effect. To be noted: Potency: Plasmodium falciparum GB4 proliferation inhibition.
Assay [14] in a line: qHTS for differential inhibitors of proliferation of Plasmodium falciparum line 3D7 (AID 1876). Note: potency is the fitted concentration of half-maximal effect.
A short description of assay [15]: qHTS for differential inhibitors of proliferation of Plasmodium falciparum line D10 (AID 1877).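 Note: parasites grown with compound for 72 h before DNA staining; plate controls were vehicle wells for no effect and reference inhibitor wells for full effect.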
The nature of assay [16]: qHTS Assay for Modulators of Human Peripheral Myelin Protein 22 (PMP22) Expression/Activity (AID 1967; active = well fitted curve in the direction sought with a large enough effect in the signal ratio; the % refers to the signal ratio;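 note: 0% = untreated cells and 100% end not stated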). The method, boiled down:
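Luminescence ratio of Pmp22 promoter-driven green luciferase to EF-alpha-driven red luciferase, in engineered mouse MSC80 Schwann cells, served as read-out. Compounds were incubated 24h; untreated cells defined 0% Activity; curves were classified by r2, magnitude and activity.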

In assay [17] the target is Lysosomal alpha-glucosidase (Homo sapiens) (UniProt P10253). Description: Confirmation of Inhibitors and Activators of Purified Human alpha-Glucosidase (AID 2115; active = well fitted curve in either direction with a large enough effect). As to conditions: purified human GAA enzyme activity. The method, boiled down: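 Purified human enzyme (4 nM) with 4-methylumbelliferyl-alpha-D-glucopyranoside (400 uM), compounds up to 77 uM, in citrate/phosphate buffer pH 5.0 with 0.005% Tween-20. After 20 min at RT, stopped at pH 10; fluorescence ex 365/em 440 nm; AC50 from Hill fits.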

Assay [18] addresses RecQ-like DNA helicase BLM (Homo sapiens) (UniProt P54132). Description: qHTS Validation Assay for Inhibitors of Bloom's syndrome helicase (BLM) (AID 2364).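 Note: plate controls were DMSO vehicle for no effect and enzyme-free control for full effect.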 The method, boiled down:
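50 nM BLM preincubated 15 min at room temperature with compound in pH 8.0 Tris buffer containing 2.5 ug/ml poly(dI-dC); started with 200 nM TAMRA/BHQ-2 forked duplex and 2 mM ATP (final). Unwinding read as TAMRA fluorescence increase, two reads 2 h apart.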

[19] abbreviates: measured here: cell count channel max response.
Setting [20] is: measured here: lipid channel max response.

Several values for one entry are separate records, joined by “and”; a condition that tells them apart may be missing. Equal values may be shown once. Results filed as inconclusive are left out. Activity calls are given as the source filed them. Unless noted, calls come from the whole dose curve; as a rule, active = well fitted curve in the direction sought with a large enough effect; inconclusive = small, poorly fitted or top-dose-only effect, or another doubt; inactive = no such curve, though single readings can be large; an effect the other way counts as inactive or inconclusive.

ATP-dependent DNA helicase Q1 (Homo sapiens), sequence (P46063 whole entry, looked up): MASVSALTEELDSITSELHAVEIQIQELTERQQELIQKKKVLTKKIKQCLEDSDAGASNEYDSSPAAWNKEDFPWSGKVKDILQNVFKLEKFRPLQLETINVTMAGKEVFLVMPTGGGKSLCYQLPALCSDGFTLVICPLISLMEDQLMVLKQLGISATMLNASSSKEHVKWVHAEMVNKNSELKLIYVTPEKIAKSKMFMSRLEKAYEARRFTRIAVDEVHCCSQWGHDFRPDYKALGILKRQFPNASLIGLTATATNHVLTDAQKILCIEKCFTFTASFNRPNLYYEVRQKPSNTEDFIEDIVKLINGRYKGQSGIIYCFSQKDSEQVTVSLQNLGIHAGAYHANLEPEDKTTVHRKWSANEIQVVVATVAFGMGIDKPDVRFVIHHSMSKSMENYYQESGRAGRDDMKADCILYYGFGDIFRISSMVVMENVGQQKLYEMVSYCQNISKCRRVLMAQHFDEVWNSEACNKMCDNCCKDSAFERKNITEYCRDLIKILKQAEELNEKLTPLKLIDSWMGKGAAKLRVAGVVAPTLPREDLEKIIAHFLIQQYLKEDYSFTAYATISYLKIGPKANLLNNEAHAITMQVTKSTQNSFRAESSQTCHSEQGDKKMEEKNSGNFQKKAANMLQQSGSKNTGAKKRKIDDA
Ferritin light chain (Equus caballus), sequence (P02791 2-175 limits assumed): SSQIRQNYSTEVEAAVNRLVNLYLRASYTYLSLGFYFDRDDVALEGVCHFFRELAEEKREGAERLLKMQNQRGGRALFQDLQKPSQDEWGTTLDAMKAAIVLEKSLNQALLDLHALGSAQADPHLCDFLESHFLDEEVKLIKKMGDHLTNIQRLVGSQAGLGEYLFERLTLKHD
RecQ-like DNA helicase BLM (Homo sapiens), sequence (P54132 whole entry, looked up): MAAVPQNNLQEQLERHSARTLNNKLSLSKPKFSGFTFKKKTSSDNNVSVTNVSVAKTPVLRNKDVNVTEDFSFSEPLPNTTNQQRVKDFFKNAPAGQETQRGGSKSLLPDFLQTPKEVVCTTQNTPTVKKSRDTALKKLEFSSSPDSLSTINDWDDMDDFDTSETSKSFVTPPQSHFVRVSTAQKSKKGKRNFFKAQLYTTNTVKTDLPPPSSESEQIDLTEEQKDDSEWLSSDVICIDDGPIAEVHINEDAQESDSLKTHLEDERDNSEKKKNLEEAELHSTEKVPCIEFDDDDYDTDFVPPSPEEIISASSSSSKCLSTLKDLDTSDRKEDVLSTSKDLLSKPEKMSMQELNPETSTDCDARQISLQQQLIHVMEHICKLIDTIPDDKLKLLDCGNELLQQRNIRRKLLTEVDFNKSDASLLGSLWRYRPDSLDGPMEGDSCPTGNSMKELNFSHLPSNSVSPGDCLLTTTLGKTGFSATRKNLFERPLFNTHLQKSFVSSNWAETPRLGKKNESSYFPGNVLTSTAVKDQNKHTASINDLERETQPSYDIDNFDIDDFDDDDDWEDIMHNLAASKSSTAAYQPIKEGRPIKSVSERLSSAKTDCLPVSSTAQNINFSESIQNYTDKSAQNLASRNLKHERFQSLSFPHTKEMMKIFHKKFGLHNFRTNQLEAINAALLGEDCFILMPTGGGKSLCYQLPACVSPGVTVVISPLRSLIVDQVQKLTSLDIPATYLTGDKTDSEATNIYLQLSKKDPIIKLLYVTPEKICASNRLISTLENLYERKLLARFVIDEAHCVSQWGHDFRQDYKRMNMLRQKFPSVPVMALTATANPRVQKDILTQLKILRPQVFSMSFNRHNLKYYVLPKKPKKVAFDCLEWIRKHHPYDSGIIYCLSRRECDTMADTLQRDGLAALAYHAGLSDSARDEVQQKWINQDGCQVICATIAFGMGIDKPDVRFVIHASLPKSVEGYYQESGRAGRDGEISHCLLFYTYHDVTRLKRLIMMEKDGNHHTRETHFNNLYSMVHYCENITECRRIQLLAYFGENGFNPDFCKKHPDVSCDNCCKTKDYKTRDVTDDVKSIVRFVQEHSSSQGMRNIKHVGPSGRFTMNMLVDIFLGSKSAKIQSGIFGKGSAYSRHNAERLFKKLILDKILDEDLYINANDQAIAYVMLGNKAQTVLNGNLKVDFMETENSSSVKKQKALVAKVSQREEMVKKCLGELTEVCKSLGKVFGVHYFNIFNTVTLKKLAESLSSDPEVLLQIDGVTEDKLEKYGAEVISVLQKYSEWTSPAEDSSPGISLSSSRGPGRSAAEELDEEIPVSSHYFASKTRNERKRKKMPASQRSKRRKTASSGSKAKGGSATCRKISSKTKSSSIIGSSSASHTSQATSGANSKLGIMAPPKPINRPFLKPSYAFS
DNA repair nuclease/redox regulator APEX1 (Homo sapiens), sequence (P27695 whole entry, looked up): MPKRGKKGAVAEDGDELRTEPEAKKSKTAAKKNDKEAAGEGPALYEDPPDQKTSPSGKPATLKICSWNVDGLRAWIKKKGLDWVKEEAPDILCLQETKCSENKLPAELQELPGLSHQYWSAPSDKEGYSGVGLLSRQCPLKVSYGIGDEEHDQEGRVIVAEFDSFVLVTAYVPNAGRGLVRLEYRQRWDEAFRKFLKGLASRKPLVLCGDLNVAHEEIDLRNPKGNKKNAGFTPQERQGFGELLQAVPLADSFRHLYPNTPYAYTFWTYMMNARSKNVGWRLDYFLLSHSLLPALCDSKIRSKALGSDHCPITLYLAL

Regarding `O=c1onc2cnc3ccccc3n12`, the compound was classed as inactive in assay [1] and in [2]. The activity change, negative = inhibition in [3] was 0.198% (inactive). Also, the max response in assay [3] (setting [19]) came out at 54.3%; in [3] (setting [20]), 54.9%. The Potency result in [4], in assay [5], in assay [6], in [7], in [9] and in assay [10] was “inactive” throughout. Also, the Potency in [8] is 5.62 µM (active).

In the case of `NCC(O)(CS(=O)(=O)O)c1ccc(Cl)cc1` (centres undefined), the compound was classed as inactive in assay [2] and in assay [16]. The Potency result in assay [11], in assay [4], in assay [5], in [12], in assay [13] and in assay [14] was “inactive” throughout. Further, the Potency entry in assay [15], in [6], in [7], in [8] and in assay [10] was “inactive” throughout.

On to `OC[C@H]1NC[C@@H](O)[C@@H]1O`, for which the call in assay [2], in assay [16] and in assay [17] was inactive. For the same compound, the Potency entry in [11], in [4], in assay [5], in [12], in assay [13] and in [14] was “inactive” in each case. The Potency entry in [15], in assay [6], in [7], in [8], in assay [9] and in assay [10] was “inactive” in each case. Further, in assay [18], the Potency result was “inactive”.

`CSC(N)=NCCC[C@H](N)C(=O)O`: the outcome in assay [2] and in [16] was inactive. For the same compound, in [3], the activity change, negative = inhibition was -0.616% (inactive). In addition, the max response worked out at 39.8% in assay [3] (setting [19]) and 26.3% in assay [3] (setting [20]). The Potency entry in assay [4], in assay [12], in [13], in assay [14], in assay [15] and in assay [6] was “inactive” throughout. In addition, the Potency entry in assay [7], in assay [8] and in [9] was “inactive” in each case.

For the compound `CC(C)NCC(O)COc1ccc(CC(N)=O)cc1` (centres undefined), the result in assay [2] and in assay [16] was inactive. Besides, in [3], the activity change, negative = inhibition was -4.52% (inactive). Moreover, the max response in [3] (setting [19]) was -32.1%; in assay [3] (setting [20]), -32.6%. Besides, the Potency result in assay [4], in assay [12], in assay [13], in assay [14], in assay [15] and in assay [6] was “inactive” each time. Also, the Potency entry in assay [7], in assay [8], in [10] and in assay [18] was “inactive” in each case.

Regarding `CC(N)=O`, the outcome in assay [1] and in [2] was inactive. In assay [3], the activity change, negative = inhibition was -0.907% (inactive). In addition, the values for the max response in assay [3] (setting [19]) and in [3] (setting [20]) were -17.4% and -17.3%, respectively. The Potency result in [4], in assay [5], in assay [12], in assay [13], in [14] and in assay [15] was “inactive” each time. Besides, the Potency result in [6], in assay [7], in [8], in [9] and in assay [10] was “inactive” each time.

Consider `N#Cc1cc2nc(O)c(O)nc2cc1[N+](=O)[O-]`, for which the outcome in [1], in assay [2] and in [16] was inactive. The activity change, negative = inhibition in assay [3] is 3.63% (inactive) and -0.314% (inactive). Moreover, the max response is 13.7% and -35.1% in assay [3] (setting [19]); 18.1% and -33.4% in [3] (setting [20]). Besides, the Potency result in assay [4], in assay [12], in assay [14], in assay [15], in [6] and in assay [8] was “inactive” in each case. Besides, the Potency result in assay [9] and in [10] was “inactive” in each case.

For the compound `NCCNS(=O)(=O)c1cccc2c(Cl)cccc12`, the outcome in assay [1] and in [2] was inactive. Moreover, the activity change, negative = inhibition in assay [3] was -0.563% (inactive). Moreover, the max response in assay [3] (setting [19]) is -2.01%; in assay [3] (setting [20]), -12.2%. The Potency entry in assay [4] was “inactive”. The Potency was 7.08 µM (active) in assay [12], 8.91 µM (active) in assay [13], 12.6 µM (active) in [14] and 6.31 µM (active) in assay [7].

Turning to `NC(C(=O)N[C@@H]1C(=O)N2C(C(=O)O)=C(Cl)CS[C@H]12)c1ccccc1` (some centres undefined), the outcome in assay [2] and in [16] was inactive. Moreover, in [3], the activity change, negative = inhibition was -2.36% (inactive). The max response in assay [3] (setting [19]) is -29.4%; in assay [3] (setting [20]), -32.3%. For the same compound, the Potency entry in [4], in assay [12], in [13], in assay [14], in assay [15] and in [6] was “inactive” throughout. For the same compound, the Potency entry in [7], in assay [8] and in assay [10] was “inactive” in each case.

(Values after PubChem BioAssay (NCATS).)
